# Results from PubChem BioAssay (NCI).
# This is part of a sample that, as a whole, favours compounds with a hit. Of some 83,000 tested, about 20% had one in any assay.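 In brief: 96-well plates, 48 h treatment, single concentration, percent growth endpoint.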 A number with no mark means an inactive call. Activity calls are given as the source filed them. How the source made its calls: active means growth percent below 10; inactive means the rest.
# System: HL-60(TB) leukemia
# Experiment: NCI-60 one-dose screen, 48 h (100 = growth as untreated, 0 = no growth, -100 = all killed)
# Settings: 10 µM unless noted
row,SMILES,growth
1,C/C=C(/C)C(=O)O[C@@H]1CC(C)(C)CC2C34OC(=O)[C@@]21CC[C@@]3(C)[C@]1(C)CCC2C(C)(C)C(=O)CC[C@]2(C)C1C[C@@H]4Cl (stereo not given in full),101%
2,O=c1c(Cc2ccc(F)cc2)cc(-c2ccccc2)nn1C/C(=N/O)c1ccccc1,24.8%
3,O=C1c2ccccc2C(=O)c2c(NCCN=Cc3c(O)ccc4ccccc34)cccc21,66.3%
4,CCOC(=O)C1=C(CSC(=S)N(C2CCCCC2)C2CCCCC2)N(C)C(=O)NC1c1ccccc1 (stereo not given),15.3%
5,CCCNC(=O)c1cn2ncnc(Nc3cc(C(=O)NC4CC4)ccc3C)c2c1C,129%
6,CC(C)CC1NC(C)(C)CO1 (stereo not given),133%
7,Cc1cc2c(-c3nc4ccccn4c3N)c(O)c(O)cc2c(O)c1-c1c(C)cc2c(-c3nc4ccccn4c3N)c(O)c(O)cc2c1O,9.95% (active)
8,CCOC(=O)c1[nH]c(C)c(C(=O)O)c1C,91.6%
9,COc1cc(C(=O)n2nc(N3CCOCC3)c3cc(-n4cccc4)ccc32)cc(OC)c1OC,61.6%
10,CCN(CC)CCOc1nc2c3ccc(Cl)cc3nn2c2ccccc12,19.5%
11,Cc1nc2ccc(-n3c(-c4ccc(Cl)cc4)nc4ccccc4c3=O)cc2n1Cc1ccccc1,78.2%
12,O=S(=O)(NCCCNc1cc(-c2cn(-c3ccccc3)nc2-c2cccc(O)c2)ccn1)c1cccc2ccccc12,17.1%
13,Cc1nc2c(c(N3CCCc4ccccc43)n1)CCC2,-42.3% (active)
14,CNc1nc(NC)c2cn[nH]c2n1,103%
15,CCCc1cc2c(cc1CN(Cc1cc3c(cc1CCC)OCO3)C(=N)OCC)OCO2,105%
16,Nc1c(C(=O)Nc2ccccc2)sc2nc3c(cc12)CN(CCc1ccccc1)CC3,102%
17,Cc1c(C(=N)C(C#N)C#N)c(=N)oc2c1ccc1ccccc12,65.2%
18,CCOC(=O)C1(N)CCCCC1,110%
19,CCOC(=O)c1ccc2c(c1)c1c(C)c3cccnc3c(C)c1n2C,77.4%
20,COc1cccc(/C=C2\COc3ccc(-c4ccccc4)cc3C2=O)c1,-47% (active)

row,SMILES,growth
1,C=C(C)[C@@H]1CC[C@]2(C(=O)O)CC[C@]3(C)[C@H](CC[C@@H]4[C@@]5(C)C/C(=C/c6ccco6)C(=O)C(C)(C)[C@@H]5CC[C@]43C)[C@@H]12,-17.2% [100 µM] (active)
2,COc1cc(Cl)c(C)cc1NC(=O)c1cc2ccccc2cc1O,9.27% (active)
3,CC(C)[C@H](CN)NC[C@H](C)NS(=O)(=O)c1ccc(C(C)(C)C)cc1,95.4%
4,NS(=O)(=O)c1ccc(C(=O)NN2C(=O)c3c(Br)c(Br)c(Br)c(Br)c3C2=O)cc1,103%
5,COc1ccc(N2C(=O)/C(=C/C(Cl)=C/c3ccc([N+](=O)[O-])cc3)SC2=S)cc1,-14% (active)
6,CC1CN(Cc2ccccc2)C(=O)NC1=O (stereo not given),88.7%
7,CCCCc1nc(Cl)c(C2CC(c3ccc(S(N)(=O)=O)cc3)=NN2c2cc(Cl)cc(Cl)c2)[nH]1 (stereo not given),9.72% (active)
8,O=C(N/N=C/c1ccc(O)c(O)c1)c1sc2ccccc2c1Cl,4.17% (active)
9,Cc1cc(C)c([I+]c2c(C)cc(C)cc2C)c(C)c1,-64.3% (active)
10,CCOC(=O)C1=C(Nc2ccc(OC)cc2)C(N)=NC1=N,3.35% (active)
11,C#Cc1cccc(Nc2nc3ccc([N+](=O)[O-])cc3nc2Nc2cccc(C#C)c2)c1,-33.9% (active)
12,O=Nc1c(-c2cccc([N+](=O)[O-])c2)nc2ncccn12,0.307% (active)
13,O=C(N/N=C/c1ccc([N+](=O)[O-])o1)c1ccc(O)cc1,19.8%
14,CCN1CCN(C(=O)[C@@]2(C)CC[C@]3(C)CC[C@]4(C)C(=CC(=O)[C@@H]5[C@@]6(C)CC[C@H](OCCC#N)C(C)(C)[C@@H]6CC[C@]54C)[C@@H]3C2)CC1,90.3%
15,COc1ccc(C(=O)CSc2nccc(Nc3ccc(C(=O)O)cc3)n2)cc1,99.5%
16,C#CCn1c2c(c3ccccc31)C[C@]1(C)[C@H]3CC[C@@H]4[C@@H]5C(=CCC[C@H]5C(=C)C)CC[C@@]4(C)[C@]3(C)CC[C@H]1C2(C)C,101%
17,Cc1nc2sc(C(=O)Nc3cccc4ccccc34)c(N)c2cc1C(O)c1ccccc1 (stereo not given),-55.1% (active)
18,O=C(/C=C/c1ccc(O)c(O)c1)N1CCN(c2ccc(Cl)cc2)CC1,12.9%
19,N[C@@H]1CCCN(c2c(/C=C3\SC(=O)NC3=O)cccc2-c2ccccc2)C1,26.5%
20,CCCC(=O)Oc1ccc2ccccc2c1,98.5%
